Source: PubChem (Broad Institute)
This is one part of a sample in which hits are shown more often than they occur.
Tgondii IFNg – inhibitors of Toxoplasma gondii growth with IFN-gamma | Toxoplasma gondii growth in IFN-gamma-treated host cells; active compounds read low | activity change, negative = inhibition, % (test concentration not listed) | actives 3.8% (n = 69,000) | AID 1259416; in the data active = activity change below about -70%, passing the limit was not always enough;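 note: host cells are HeLa cells infected with Toxoplasma gondii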
A number is an active result; – = inactive; ! = repeats disagree.

SMILES	Tgondii IFNg
CCN1C(=O)CCc2cc(C(=O)N3CCCCC3)ccc21	–
CCCCOc1cc(C(=O)NCCN(CC)CC)c2ccccc2n1	–
Cc1nc(OCC(=O)Nc2cccc(C(F)(F)F)c2)c2ccccc2n1	–
CCc1ccc(NC(=O)Cn2ncc3c(N4CCN(c5ccccc5)CC4)ncnc32)cc1	–
Cc1cccc(-c2nnc(NC(=O)Cn3c(C)nc4ccccc4c3=O)s2)c1	–
COC(=O)C1=C(C)NC(C)=C(C(=O)OCCCN2CCC(c3ccccc3)(c3ccccc3)CC2)[C@H]1c1cccc([N+](=O)[O-])c1	-71.3!
CCC1(C2CCN(Cc3ccnn3-c3ccccc3)CC2)NC(=O)NC1=O (stereo not given)	–
Cc1ccccc1-c1noc(CNC(=O)CCSc2ccc3c(c2)OCCO3)n1	–
O=C(CCC1C(=O)Nc2ccccc21)Nc1cccc(N2CCCCS2(=O)=O)c1 (stereo not given)	–
CC(C)N1CC2(CCOCC2)c2cc(NC(=O)c3ccsc3)ccc21	–
COCCN1C(=O)CCc2cc(NS(=O)(=O)c3ccc(F)c(C)c3)ccc21	–
Cc1cccc(C(=O)N2CCC(C(=O)NCCc3csc(C)n3)CC2)c1	–
COc1ccc(-n2c(=S)[nH]c3sc4c(c3c2=O)CC(C)(C)OC4)cc1	–
O=C(CCC1CCCN(C(=O)c2cc(=O)c3ccccc3o2)C1)NCc1ccccc1F (stereo not given)	–
CO[C@@H]1CN(C)C(=O)c2cc(NC(=O)NC3CCCCC3)ccc2OC[C@@H](C)N(CC2CCOCC2)C[C@H]1C	–
NC(=O)c1cc2c(s1)-c1cc(Cl)ccc1SC2	-79
COc1ccccc1C(CN)N1CCOCC1 (stereo not given)	–
CCc1ccc(C(=O)Nc2ccc(-c3nc(Cn4cccn4)c(C)o3)cc2)cc1	–
COc1ccc(-c2ccccc2NC(=O)c2cccc(CN3CCCC3=O)c2)cc1	–
Cc1cc(C)cc(NS(=O)(=O)c2cc3c4c(c2)CCN4C(=O)CC3)c1	-79.4
COc1ccc(Cc2nnc3sc(Cc4ccccc4)nn23)cc1	–
CSCCCn1cnc(-c2ccccc2)c1-c1cnc(C(C)C)nc1	–
O=C(O)Cc1ccccc1Sc1ccccc1	–
CCn1c(SCc2nc(-c3ccccc3C)oc2C)nc2c(=O)[nH]cnc21	–
O=C(Cn1ncc2c(N3CCCC3)ncnc21)Nc1cccc(Cl)c1	–
SMILES	Tgondii IFNg
OCC#Cc1csc(-c2nccn2-c2cccc(-c3ccn[nH]3)c2)c1	–
COc1cc(CCC(=O)N2CCC3(CC2)Nc2cc(F)ccc2-n2cccc23)cc(OC)c1OC	–
Cc1ccc(-c2nc3c(s2)CN(S(=O)(=O)c2ccc(F)cc2)CC3)cc1	–
CCc1ccccc1-c1ccc2cc[nH]c(=O)c2c1	–
O=C(O)CCc1ccc(NCc2cccc(Oc3ccccc3)c2)cc1	–
Nc1c2c(nc3ccccc13)CCCC2	–
CSc1ccc(C2c3[nH]c4ccccc4c3CCN2C(=O)c2cccc(C)c2)cc1 (stereo not given)	-115
Cc1ccc(C2=NC3(CCN(CC(=O)Nc4ccccc4C)CC3)NC2=O)cc1C	–
CO/N=C1\CC(C)(C)Cc2c(-c3ccn(C(=O)c4cccs4)n3)sc(SC)c21	-76
CCOc1ccccc1NC(=O)Nc1ccc(-c2nc(-c3ccccc3)co2)cc1	–
O=C1CCCCCN1CC(=O)N1CCc2onc(-c3ccccc3)c2C1	–
CCCC(=O)Nc1ccc(CC(=O)N2CCC[C@H]2C(N)=O)cc1	–
COc1ccc(-c2cc3c(=O)n(Cc4nc(-c5ccc(OC(C)C)cc5)oc4C)ccn3n2)cc1	–
O=C(C[C@H]1CC[C@H]2[C@@H](COC[C@H](O)CN2CCC(F)(F)F)O1)NCc1ccc2c(c1)OCO2	–
CCCc1cc(C(=O)N2CCCC(c3[nH]c4c(C)cccc4c3-c3ccncc3)C2)no1 (stereo not given)	-116
COc1ccc(NC(=O)N(C)C[C@H]2Oc3ccc(NC(=O)CCN4CCOCC4)cc3C(=O)N([C@@H](C)CO)C[C@@H]2C)cc1	–
CCCOc1ccc(-c2cc(C(=O)NCC3CCCO3)c3ccccc3n2)cc1 (stereo not given)	–
CCCCc1nnc(NC(=O)C2CC(=O)N(CCc3c[nH]c4ccc(OC)cc34)C2)s1 (stereo not given)	–
CCN1c2ccc(C)cc2C(=O)NC12CCN(C(=O)c1ccc(Br)cc1)CC2	–
C[C@@H]1CN([C@H](C)CO)C(=O)c2cc(/C=C/c3ccccc3)cnc2O[C@@H]1CN(C)S(=O)(=O)c1ccccc1F	-88
CCn1nc(C(C)C(=O)Nc2ccnn2C2CCN(C)CC2)c2ccccc2c1=O (stereo not given)	–
CC(C)(C)OC(=O)Nc1cc(-c2cn[nH]c2C2CCCN(C(=O)OC(C)(C)C)C2)ccn1 (stereo not given)	-102.3
Cn1nc(CN2CCCCC2)c2c1CN(C(=O)c1cccc(C#N)c1)C2	–
Cc1cc(C)c(S(=O)(=O)N2CCc3nc(-c4ccccc4)sc3C2)c(C)c1	–
